# Test results from PubChem BioAssay.
# Inconclusive results are not listed. Active and inactive are the calls of the source. Unless noted, no cut-off is given here; in the data, nearly all actives have AC50 up to about 30 µM.
# What was measured:
# [1] = compounds altering viability of human ES cells (AID 493140; call rule not given here;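 note: cells exposed to compounds for four days before counting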); conditions: human embryonic stem cell survival screen; stronger effect = higher value
# [2] = viability loss in pontine glioma line – cell-based, SU-DIPG-XIII, MIPE4.0, CellTiter-Glo, qHTS, dose response (AID 1347061; cut-off not given, nearly all actives have AC50 up to about 37 µM;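 note: cells exposed to compound for 48 hours before readout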); conditions: CellTiter-Glo ATP luminescence
# [3] = viability loss in pontine glioma line – cell-based, JHH-DIPG-1, MIPE4.0, CellTiter-Glo, qHTS, dose response (AID 1347062; cut-off not given, nearly all actives have AC50 up to about 27 µM); conditions: JHH-DIPG-1 viability, CellTiter-Glo ATP luminescence
# [4] = viability loss in pontine glioma line – cell-based, SU-DIPG-IV, MIPE4.0, CellTiter-Glo, qHTS, dose response (AID 1347063); conditions: CellTiter-Glo ATP luminescence;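 note: compound exposure lasted 48 hours before the viability readout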
# [5] = viability loss in pontine glioma line – cell-based, SU-DIPG-XXV, MIPE5.0, CellTiter-Glo, qHTS, dose response (AID 1347065; cut-off not given, nearly all actives have AC50 up to about 26 µM;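 note: cells exposed to compound for 48 hours before ATP readout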); conditions: CellTiter-Glo ATP luminescence
# [6] = growth inhibition of DIPG cells – cell-based, MIPE4.0 library, CellTiter-Glo luminescence, qHTS (AID 1347066); conditions: SU-DIPG-VI viability, CellTiter-Glo ATP luminescence;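 note: cells exposed to compound for 48 hours before readout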
# [7] = JHH-DIPG-1 glioma cell viability, MIPE5.0 library, CellTiter-Glo luminescence, qHTS (AID 1347067; cut-off not given, nearly all actives have AC50 up to about 26 µM;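 note: cells exposed to compound for 48 hours before readout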); conditions: JHH-DIPG-1 glioma viability, CellTiter-Glo ATP luminescence
# [8] = target: ATP-dependent translocase ABCB1 (Homo sapiens) (UniProt P08183); assay: P-glycoprotein substrate transport blockade – cell-based (AID 377; in the data active = fluorescence slope change above about 50%); conditions: MDR1-expressing cells, fluorescent substrate accumulation slope; stronger effect = higher value; concentration not given here
# [9] = viability loss in pontine glioma line – cell-based, SU-DIPG-XVII, MIPE5.0, CellTiter-Glo, qHTS, dose response (AID 1347060; cut-off not given, nearly all actives have AC50 up to about 26 µM;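 for AC50: cells exposed to compound for 48 hours before viability readout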); conditions: CellTiter-Glo ATP luminescence
# [10] = viability loss in pontine glioma line – cell-based, SU-DIPG-XIII, MIPE5.0, CellTiter-Glo, qHTS, dose response (AID 1347064; cut-off not given, nearly all actives have AC50 up to about 23 µM); conditions: CellTiter-Glo ATP luminescence
# [11] = growth inhibition of DIPG cells – cell-based, MIPE5.0 library, qHTS (AID 1347068; cut-off not given, nearly all actives have IC50 up to about 30 µM); conditions: SU-DIPG-XXV viability
# [12] = compounds altering Cy5-DNA-NS3h complex signal – biochemical, LOPAC1280, artefact control for HCV NS3 helicase inhibitor project (AID 687037; call rule not given here); conditions: Cy5-DNA-NS3h complex fluorescence interference counterscreen
# [13] = compounds altering HSF1 focus formation in cells – imaging, Selleck Cancer Library (AID 1347162; in the data active = plate-normalised HSF1 focus index below about 0.46); conditions: human cells, HSF1 nuclear foci imaging, at 10 µM; SSMD: measured here: HSF1 foci SSMD mean; cell count: measured here: cell number; plate-normalised HSF1 focus index: stronger effect = lower value
# ATP-dependent translocase ABCB1 (Homo sapiens), sequence (P08183 whole entry, looked up): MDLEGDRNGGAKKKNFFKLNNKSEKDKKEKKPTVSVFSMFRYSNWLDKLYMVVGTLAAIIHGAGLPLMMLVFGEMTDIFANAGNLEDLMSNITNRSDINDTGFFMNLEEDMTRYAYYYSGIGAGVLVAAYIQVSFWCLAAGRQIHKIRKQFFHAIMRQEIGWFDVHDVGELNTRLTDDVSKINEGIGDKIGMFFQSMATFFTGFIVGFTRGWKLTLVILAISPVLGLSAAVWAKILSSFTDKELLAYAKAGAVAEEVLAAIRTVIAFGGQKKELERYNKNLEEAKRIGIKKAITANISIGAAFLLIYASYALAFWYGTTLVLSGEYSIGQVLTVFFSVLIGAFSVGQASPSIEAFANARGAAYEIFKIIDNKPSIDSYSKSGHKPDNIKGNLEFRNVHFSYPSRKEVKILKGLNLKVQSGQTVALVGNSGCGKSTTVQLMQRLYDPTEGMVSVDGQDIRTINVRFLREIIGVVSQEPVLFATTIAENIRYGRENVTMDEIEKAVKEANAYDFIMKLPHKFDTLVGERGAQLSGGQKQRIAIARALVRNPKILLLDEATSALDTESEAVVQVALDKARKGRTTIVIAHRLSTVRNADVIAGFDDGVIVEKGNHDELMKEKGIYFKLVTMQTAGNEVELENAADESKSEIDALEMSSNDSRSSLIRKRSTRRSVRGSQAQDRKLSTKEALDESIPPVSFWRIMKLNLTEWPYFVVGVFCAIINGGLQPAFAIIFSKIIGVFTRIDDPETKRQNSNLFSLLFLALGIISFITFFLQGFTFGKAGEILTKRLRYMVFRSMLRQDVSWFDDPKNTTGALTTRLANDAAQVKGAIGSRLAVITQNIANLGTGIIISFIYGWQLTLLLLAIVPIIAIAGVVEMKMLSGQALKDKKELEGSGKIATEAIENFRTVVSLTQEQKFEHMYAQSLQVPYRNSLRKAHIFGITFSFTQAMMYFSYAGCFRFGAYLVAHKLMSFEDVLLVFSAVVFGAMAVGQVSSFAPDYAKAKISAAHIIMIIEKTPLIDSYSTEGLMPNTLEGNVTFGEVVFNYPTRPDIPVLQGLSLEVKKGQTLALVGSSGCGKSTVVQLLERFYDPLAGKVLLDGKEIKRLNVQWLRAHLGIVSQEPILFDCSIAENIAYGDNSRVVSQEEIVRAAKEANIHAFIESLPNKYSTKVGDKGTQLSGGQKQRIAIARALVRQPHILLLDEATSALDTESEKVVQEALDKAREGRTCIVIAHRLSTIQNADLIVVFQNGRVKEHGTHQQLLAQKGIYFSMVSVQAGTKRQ
structure (smiles),measurement,setting,value
O=c1cc(-c2ccccc2)oc2cc(O)cc(O)c12,survival,[1],11.8 (inactive)
same,outcome,[2],inactive
same,outcome,[3],inactive
same,outcome,[4],inactive
same,AC50,[5],20.9 µM (active)
same,outcome,[6],inactive
same,outcome,[7],inactive
O=C(/C=C/C=C/c1ccc2c(c1)OCO2)N1CCCCC1,fluorescence slope change,[8],92.2% (active)
same,survival,[1],6.58 (inactive)
same,outcome,[9],inactive
same,outcome,[2],inactive
same,outcome,[3],inactive
same,outcome,[4],inactive
same,outcome,[10],inactive
same,outcome,[5],inactive
same,outcome,[6],inactive
same,outcome,[7],inactive
same,outcome,[11],inactive
Nc1ccc(S(=O)(=O)Nc2ncccn2)cc1,survival,[1],31.2 (inactive)
same,outcome,[2],inactive
same,outcome,[3],inactive
same,outcome,[4],inactive
same,outcome,[6],inactive
c1coc(CNc2ncnc3nc[nH]c23)c1,fluorescence slope change,[8],8.8% (inactive)
same,survival,[1],3.5 (inactive)
same,outcome,[9],inactive
same,outcome,[2],inactive
same,outcome,[3],inactive
same,outcome,[4],inactive
same,outcome,[10],inactive
same,outcome,[5],inactive
same,outcome,[6],inactive
same,outcome,[7],inactive
same,outcome,[11],inactive
COc1cc(/C=C/C(=O)O)ccc1O,outcome,[2],inactive
same,outcome,[3],inactive
same,outcome,[4],inactive
same,outcome,[6],inactive
NC(N)=NC(N)=Nc1ccccc1,fluorescence ratio (interference),[12],1 (inactive)
CC1=C(/C=C/C(C)=C/C=C/C(C)=C/C=C/C=C(C)/C=C/C=C(C)/C=C/C2=C(C)CCCC2(C)C)C(C)(C)CCC1,outcome,[2],inactive
same,outcome,[3],inactive
same,outcome,[6],inactive
same,outcome,[11],inactive
O=C(O)/C=C/c1ccc(O)c(O)c1,fluorescence ratio (interference),[12],1 (inactive)
same,AC50,[4],20.9 µM (active)
C[N+](C)(C)CCO,fluorescence ratio (interference),[12],1 (inactive)
COc1ccc(-c2coc3cc(O)cc(O)c3c2=O)cc1,AC50,[9],26.3 µM (active)
same,outcome,[3],inactive
same,outcome,[5],inactive
same,outcome,[6],inactive
CC[C@H]1OC(=O)[C@H](C)[C@@H](O[C@H]2C[C@@](C)(OC)[C@@H](O)[C@H](C)O2)[C@H](C)[C@@H](O[C@@H]2O[C@H](C)C[C@H](N(C)C)[C@H]2O)[C@](C)(O)C[C@@H](C)C(=O)[C@H](C)[C@@H](O)[C@]1(C)O,fluorescence slope change,[8],76.3% (active)
same,outcome,[9],inactive
same,outcome,[5],inactive
same,outcome,[7],inactive
same,outcome,[11],inactive
c1ccc2c(Cc3c[nH]c4ccccc34)c[nH]c2c1,survival,[1],89.8 (inactive)
same,outcome,[9],inactive
same,outcome,[10],inactive
same,outcome,[5],inactive
same,outcome,[6],inactive
same,outcome,[11],inactive
COc1cc(O)c2c(c1)C(=O)c1cc(C)cc(O)c1C2=O,outcome,[2],inactive
same,outcome,[3],inactive
same,outcome,[6],inactive
Cc1cc(O)c2c(c1)C(=O)c1cccc(O)c1C2=O,outcome,[9],inactive
same,outcome,[2],inactive
same,outcome,[4],inactive
same,outcome,[10],inactive
same,outcome,[5],inactive
same,outcome,[7],inactive
same,outcome,[11],inactive
same,SSMD,[13],1.91
same,cell count,[13],7380
same,plate-normalised HSF1 focus index,[13],1.07 (inactive)
NC[C@H]1O[C@H](O[C@H]2[C@H](O)[C@@H](O[C@H]3O[C@H](CO)[C@@H](O)[C@H](N)[C@H]3O)[C@H](N)C[C@@H]2N)[C@H](N)C[C@@H]1O,outcome,[9],inactive
same,outcome,[2],inactive
same,outcome,[3],inactive
same,outcome,[4],inactive
same,outcome,[10],inactive
same,outcome,[6],inactive
same,outcome,[7],inactive
same,outcome,[11],inactive
OCC(O)C(O)C(O)CO (configuration not stated),outcome,[2],inactive
same,outcome,[3],inactive
same,outcome,[4],inactive
same,outcome,[6],inactive
COc1ccc(-c2cc(=O)c3c(O)cc(O)cc3o2)cc1O,AC50,[2],11.8 µM (active)
same,AC50,[6],10.5 µM (active)
Cc1cc(O)c2c(c1)C(=O)c1cc(O)cc(O)c1C2=O,fluorescence ratio (interference),[12],1 (inactive)
same,outcome,[2],inactive
same,outcome,[3],inactive
same,outcome,[10],inactive
same,outcome,[6],inactive
COc1ccc(-c2coc3cc(O)ccc3c2=O)cc1,outcome,[2],inactive
same,outcome,[3],inactive
same,outcome,[4],inactive
same,outcome,[6],inactive
